Source: PubChem BioAssay
Only a sample is shown.
aSyn UTR act: Activators via SNCA 5'UTR binding, MLPCN; alpha-synuclein 5'UTR reporter, activators screen; activity score, % (tested at 7.5 µM), hits read low; 7.1% of 300,000 active; in the data active means activity score below about -60%
Numbers stand for hits; n = inactive.

SMILES	aSyn UTR act
CCOC(=O)C(=O)Nc1nc(-c2ccc3c(c2)CCN3C(=O)C2CC2)c(C)s1	-76
Cc1csc(NC(=O)c2cccc(C)c2C)n1	-154.9
Nc1c(C(=O)N2CCCCC2)sc2nc3c(cc12)CCCC3	-151.0
CN(C)c1ccc(Nc2ncnc3ccc(Br)cc23)cc1	-72
CCOC(=O)c1c(C)[nH]c(N=Nc2ccc(OC)cc2)c1C	-249
C(=C\c1ccco1)/C1=NN(c2ccccc2)C(c2ccco2)C1 (stereo not drawn)	-209.6
Cn1c(=O)c(-c2cc(Br)ccc2N)nc2ccccc21	-64
CN(Cc1nccs1)C(=O)c1ccc2nc(Cc3ccccc3F)oc2c1	-131
CC(C)C(=O)Nc1ccc(NC(=O)c2cccc(F)c2)cn1	-147.6
Cc1ccc(-c2cc(=O)c3cc(Cl)ccc3[nH]2)cc1	-92.3
CCOC(=O)c1sc(=NC(=O)c2ccc(Cl)s2)n(C)c1C	-194.3
O=C(Nc1ccc2c(c1)OCCO2)c1ccco1	-68
O=C(Cc1ccccc1[N+](=O)[O-])NCc1ccc2c(c1)OCO2	-123
Cc1c(/C=C/C(=O)c2ccc(C(C)C)cc2)cnn1C	-92
CN(C)/C=C/C(=O)c1cnc(-c2cccc(Cl)c2)s1	-145.9
CC(C)(C)NC(=S)NNC(=O)c1ccc2ncccc2c1	-133.8
COc1ccc(-c2nc3nc(C)cc(C)n3n2)cc1	-135
CCc1ccc(NS(=O)(=O)c2ccc3[nH]cc(C(=O)N4CCc5ccccc54)c(=O)c3c2)cc1	-127.9
CC(C)Cc1ccc(/C=C/C(=O)NC2CC2)cc1	-108.4
O=C1c2ccc3c4c(ccc(c24)C(=O)N1CCCCO)C(=O)N(CCCCO)C3=O	n
O=C(N/N=C/C(Br)=C\c1ccccc1)c1ccc2nc[nH]c2c1	-90.4
CCOC(=O)c1sc(N2C(=O)C(O)=C(C(=O)c3ccco3)C2c2cccc(Cl)c2)nc1C (stereo not drawn)	-81
N/C(=N\OC(=O)COc1cc(Cl)c(Cl)cc1Cl)c1ccccn1	-150.5
COc1ccc(Cc2nnc(NC(=O)c3ccco3)s2)cc1	-62
Cc1ccc(NC(=O)Nc2cc(C)on2)cc1	-142.8
SMILES	aSyn UTR act
Cc1ccc(C(=O)Nc2ccnc(-c3cccnc3)n2)cc1	-269
C/C(=N\Nc1nc2ccccc2s1)c1ccc2c(c1)OCO2	-176
C=CCn1cccc(C(=O)Nc2ccc(C)c(C)c2)c1=O	-124
Cc1nc2c3cnn(-c4ccc(C)c(C)c4)c3ncn2n1	-191.0
O=C(Nc1ccc(Cl)cc1F)c1cccc2ccccc12	-63
O=S(=O)(c1ccc(Cl)cc1)N1CCC(c2nc3ccccc3[nH]2)CC1	n
CC(=O)Nc1ccccc1C(=O)C(=O)Nc1cccc(Br)c1	-78.8
COc1ccc(NC(=O)CN2CCC(C)CC2)c([N+](=O)[O-])c1	-68
O=C(C(Cl)c1ccccc1)N1CCOCC1 (stereo not drawn)	-64.8
Cc1cc(-c2ccco2)c(C#N)c2nc3ccccc3n12	-100.2
Cc1ccc(-c2cn(-c3ccccc3)c(SCC(N)=O)n2)cc1C	-67.0
O=S1(=O)C=C(N2CCOCC2)c2ccccc21	-70
c1cnc2ccc(-c3ccc4ncccc4c3)cc2c1	-84
CC(=O)Nc1ccc(-c2nc3cc(Cl)ccc3o2)cc1	-73
COC(=O)c1sc(NC(=S)NC(=O)c2ccccc2F)nc1C	-152
Cc1ccccc1Nc1ncnc2c1cnn2-c1ccccc1	-112
Cc1onc(NC(=O)c2ccc(Cl)cc2Cl)c1Br	-145.0
COCc1c(C(=O)Nc2nc(C)cs2)oc2ccccc12	-87.5
O=C(Nc1ccc(N2CCOCC2)c(Cl)c1)c1ccc2c(c1)OCCO2	-92.8
COc1ccc(NC(=O)CSc2ccccc2)c([N+](=O)[O-])c1	-106
CC(C)Oc1ccccc1C1CC(=O)Nc2cc3c(cc21)OCCO3 (stereo not drawn)	n
CCOc1ccc(N(CC(=O)Nc2cccc(C)c2)S(C)(=O)=O)cc1	-86
CC(=O)c1ccc(NC(=O)C2CC(=O)N(Cc3ccccc3)C2)cc1 (stereo not drawn)	-128.9
COC(=O)c1c(C)[nH]c(C(=O)/C=C/c2ccccc2)c1C	-107
CC(=O)c1c(C)[nH]c(C(=O)N2CCN(c3cc(Cl)ccc3C)CC2)c1C	n
SMILES	aSyn UTR act
O=C(Nc1nc2c(s1)CCCC2)c1ccc(Br)s1	-93.3
CN(C(=O)COC(=O)c1nc(Cl)c(Cl)c(Cl)c1Cl)C1CCS(=O)(=O)C1 (stereo not drawn)	-210.3
CC1CCN(CCc2nc3cc(NC(=O)Nc4ccccc4)ccc3n2C)CC1	-84.1
CCCC(=O)Nc1ccc(NC(=O)c2ccccc2Cl)nc1	-76.1
CCCCCN=C(C)c1c(O)c2ccccc2oc1=O	-211.5
CN(C)c1ccc(NC(=O)Nc2csc3ccccc23)cc1	-141
Cc1cc(NC(=O)COc2cccc(C)c2C)no1	-66.1
COc1ccc2[nH]cc(C(=O)CN3CCC(C)CC3)c2c1	-177
CC(C)(C)C(=O)c1cnc(Nc2ccccc2Cl)s1	-146
COc1ccc2cc(C(=O)NCCc3ccccc3)[nH]c2c1	-172
O=C(Nc1ccc2nsnc2c1)NC1CCCCC1	-196.8
COc1ccc2[nH]c3c(=O)n(CCc4ccccc4)cnc3c2c1	-76
CCc1ccc2[nH]c(=O)c(CN(Cc3ccccc3OC)C(=O)Nc3ccccc3OC)cc2c1	-72.3
CCN(Cc1ccc(OC)c(F)c1)C(=O)CCl	-73.7
c1ccc(Sc2ccccc2CN2CCCC2)cc1	n
Cc1sc(NC(=S)NC(=O)c2ccco2)c(C(N)=O)c1C	-92.2
Cc1cc(C)[n+]2n1C(=O)C(c1ccccc1)=C2[O-]	-93.3
COc1cc(C(=O)c2cocc2C(=O)c2ccc3c(c2)OCO3)cc(OC)c1OC	n
CCN(CC)C(=O)C(=O)Nc1ccc(F)c(Cl)c1	-131
Cc1ccc(-c2cn3cccnc3n2)cc1	-119.5
O=C(O)c1ccc(N/N=C/c2cccc(C(F)(F)F)c2)cc1	-99
CCCCCOc1ccc(CSc2ncn[nH]2)cc1	-87
CCOC(=O)c1sc(=NC(=O)c2c(F)cccc2F)n(C)c1C	-103
Cc1cc(NC(=O)CCC2CCCC2)no1	-65.2
c1ccc(SCc2nc(-c3ccncc3)no2)cc1	-206.3
SMILES	aSyn UTR act
O=C(/C=C/c1ccc(F)cc1)NCc1ccco1	-75.1
Nc1ccc(C(=O)N/N=C2\CCCc3c2[nH]c2ccccc32)cc1	-73
Cc1ccc2nc(N(CCCN(C)C)C(=O)c3cc(-c4cccs4)nc4ccccc34)sc2c1	n
Cc1ccc(NC(=O)Nc2ccccc2)nc1	-119.4
CC(=O)Nc1nc(-c2ccc(Cl)cc2)nc(C)c1C(C)=O	-111.2
O=c1[nH]cnc(O)c1N=Nc1ccccc1	-70.5
CCOC(=O)c1ccc(NC(=O)Nc2ccccn2)cc1	-90.0
COc1ccc(C(=O)Nc2cccc3ccccc23)cc1	-137.7
COc1ccc(-n2ncc3c(NCC4CCCO4)ncnc32)cc1 (stereo not drawn)	-140
S=C(NCCc1ccccc1)Nc1ccc(Cl)cc1	-135.0
O=C(Nc1ccc2c(c1)OCCO2)c1cccs1	-76
COc1cc(C=O)ccc1OCCSc1ccc(C)cc1	-129
CC1CN(C(=O)c2cccc(COc3ccc(Br)cc3)c2)CC(C)O1 (stereo not drawn)	-104
CC(/C=C/c1ccc(OCc2ccccc2)cc1)=N\O	-132.8
COc1ccc(-c2oc3ccc(N4CCOCC4)cc3c2C#CC2(O)CCCCC2)cc1	-118
Fc1ccccc1-n1cc(-c2ccccc2)[nH]c1=S	-99.5
O=C(/C=C/c1ccc(OCCCF)cc1)Nc1ccnc(-c2cccnc2)n1	-121
